Laboratory results taken from PubChem BioAssay AID651784 (National Center for Advancing Translational Sciences (NCATS), 2012).
Results filed as inconclusive are left out. Calls of active or inactive are those of the source. The call rests on the fitted dose curve; in most records, active means well fitted inhibition curve with a large enough effect; inconclusive means small, poorly fitted or top-dose-only effect; inactive means no such curve, though single readings can be large or run the other way.
Potency means the concentration at half of the fitted maximal effect.

Experiment: Acumen qHTS Assay for Inhibitors of the mTORC1 Signaling Pathway in MEF (Tsc2-/-, p53-/-) Cells: Hit Validation;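 further: phospho-rpS6 Ser235/236 immunofluorescence normalized to propidium iodide cell count; nearly all actives have a fitted effect of over 65% in size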;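 on activity change, negative = inhibition: cells exposed to compound for 24 hours; plate controls were DMSO for no effect and 7.5 nM rapamycin control for full effect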
Details: Acumen imaging; activity change, negative = inhibition: at 37.3 µM (top of the series)
With `COc1ccc(NC(=O)C(NC(=O)/C=C\c2ccc3c(c2)OCO3)c2ccccc2)cc1` (configuration not stated) the Potency was 11.7 µM (active). Work on `O=C(Cn1c(=O)c2cccn2c2ccccc21)NCc1ccccc1F` yielded an activity change, negative = inhibition of 18.1%. With `CCOc1ccccc1NC(=O)Cn1c(=O)n(CCC(=O)NCc2ccc3c(c2)OCO3)c(=O)c2ccccc21` the activity change, negative = inhibition was -23.6%. With `Cc1ccc(C(=O)CC2(O)C(=O)N(Cc3ccccc3F)c3ccccc32)cc1` (configuration not stated) the activity change, negative = inhibition was -11.8%. Work on `COc1ccc(N2CC(c3nc(-c4cc(OC)c(OC)c(OC)c4)no3)CC2=O)cc1Cl` (configuration not stated) yielded an activity change, negative = inhibition of 5.08%. `CC(C)(C)c1ccc(C2NC(=O)c3n[nH]c(-c4cccs4)c32)cc1` (configuration not stated) gave an activity change, negative = inhibition of -6.84%. For `CCN(CC)CCNC(=O)c1cc(-c2ccc(Br)s2)nc2ccccc12`, the Potency was 11.7 µM (active). Molecule `CCCCN1C(=O)C(O)(c2c(C)[nH]c3ccccc23)c2cc(Br)ccc21` (configuration not stated) has an activity change, negative = inhibition of -47%. Molecule `COc1cc2ncnc(Nc3ccc(F)c(Cl)c3)c2cc1OCCCN1CCOCC1` has an activity change, negative = inhibition of -7.44%. For `CCc1ccccc1NC(=O)CSCc1cnn(-c2ccccc2)c1-n1cccc1`, the activity change, negative = inhibition was 14.7%. In the case of `COc1ccc(Nc2cc(C)nc(-n3nc(C)cc3C)n2)cc1Cl`, the Potency is reported as 0.147 µM (active). With `Cc1ccccc1NC(=O)c1sc2nc3c(cc2c1N)CCCC3` the activity change, negative = inhibition was -21.3%. With `Cc1ccc(-c2nnc(Nc3cccc(Cl)c3)c3ccccc23)cc1S(=O)(=O)N1CCN(C)CC1` the activity change, negative = inhibition was -42.6%. With `CC(C)(C)C(=O)Nc1ccc(-c2nc3ccc(NC(=O)C(C)(C)C)cc3[nH]2)cc1` the activity change, negative = inhibition was -3.72%. `COc1ccc(CCNC(=O)C(C)n2nc(C)c3sc4ccccc4c3c2=O)c(OC)c1` (configuration not stated) gave an activity change, negative = inhibition of -17.7%. In the case of `CCC(C(=O)N1CCN(c2cccc(C)c2C)CC1)n1nc(C)c2sc3ccccc3c2c1=O` (configuration not stated), the activity change, negative = inhibition is reported as -0.603%. With `COc1ccc2cc(CNc3ccccc3)c(=O)n(CC(=O)Nc3ccc(C)cc3C)c2c1` the activity change, negative = inhibition was -44%. In the case of `O=C(NC1CCN(Cc2ccccc2)CC1)c1ccc(Cn2c(=O)c3ccccc3n(Cc3ccc(F)cc3)c2=O)cc1`, the Potency is reported as 3.69 µM (active). In the case of `CCOc1ccc(N(Cc2ccccc2)C(=O)c2nc(S(C)(=O)=O)ncc2Cl)cc1`, the Potency is reported as 2.93 µM (active). `CCOC(=O)c1sc2ccccc2c1S(=O)(=O)Nc1ccc(CC)cc1` gave an activity change, negative = inhibition of -9.52%. With `CCCCOCc1cc(CN2CCN(c3cccc(Cl)c3)CC2)c(O)c2ncccc12` the Potency was 2.61 µM (active). `CCOc1ccc(CNC(=O)c2ccccc2NC(=O)c2nsc3ccccc23)cc1` gave an activity change, negative = inhibition of -112%. In the case of `COc1ccc(-c2nnc(SCC(=O)NCc3ccccc3)nc2-c2ccc(OC)c(OC)c2)cc1OC`, the Potency is reported as 18.5 µM (active). `CCOc1ccc(CCNCc2c(C(=O)O)n(Cc3ccc(C)cc3)c3cc(OC)ccc23)cc1` gave an activity change, negative = inhibition of -26.5%. `Cc1cccc(N2CCN(C(=O)C3CCN(C(=O)c4cc5sccc5n4C)CC3)CC2C)c1` (configuration not stated) showed an activity change, negative = inhibition of -39.1%. With `CC1CCN(S(=O)(=O)c2ccc(C(=O)Nc3sc4c(c3C(N)=O)CC(C)(C)NC4(C)C)cc2)CC1` the activity change, negative = inhibition was -107%. Molecule `CCCCN(CC)CCNC(=O)C1CCN(c2nnc(C)c3c(C)n(-c4ccc(C)cc4)nc23)CC1` has an activity change, negative = inhibition of -14.5%. In the case of `CCN1C(=O)c2ccccc2Sc2ccc(NC(=O)Cc3ccc(OC)cc3)cc21`, the Potency is reported as 4.14 µM (active). For `Cc1cccc(-n2nnnc2S(C)(=O)=O)c1`, the activity change, negative = inhibition was -92%. With `CCN1CCC(N(Cc2ccc(F)cc2)C(=O)Nc2ccc(C)c(F)c2)CC1` the activity change, negative = inhibition was 5.5%. `CCn1c(=O)sc2cc(NS(=O)(=O)c3ccc(F)c(C)c3)ccc21` gave an activity change, negative = inhibition of -28.9%. Molecule `Cc1cc(NC(=O)c2ccco2)cc(-c2nc3cc(Cl)ccc3o2)c1O` has an activity change, negative = inhibition of -46.5%. In the case of `CCS(=O)(=O)c1ncc(Cl)c(C(=O)N2CCN(c3cccc(Cl)c3)CC2)n1`, the Potency is reported as 1.31 µM (active). `Cc1ccccc1Oc1nc2ccccn2c(=O)c1/C=C(\C#N)c1nc2ccccc2[nH]1` gave an activity change, negative = inhibition of 2.47%. With `CN(C)c1ccc(Nc2nc3ccccc3n3nnnc23)cc1` the activity change, negative = inhibition was -10%. In the case of `Cc1ccc(NC(=O)CCNS(=O)(=O)c2cccc3nonc23)cc1Cl`, the activity change, negative = inhibition is reported as 5.73%. With `CC(=O)N1CCCc2cc(S(=O)(=O)N(Cc3ccccc3)C(C)C)ccc21` the activity change, negative = inhibition was -22.8%.
